Rows were chosen to be rich in hits. Some 20% of all compounds tested hit in one or more screens of this group.
Pf growth 48h: inhibits P. falciparum growth in the first generation, 48 h; P. falciparum luciferase growth in erythrocytes, 48 h; Potency, µM (highest dose often 28.7 µM), for inactives: at the highest dose activity change, negative = inhibition, most hits filed as inhibitors; 5.9% of 310,000 active; AID 504832; also: potency is read from the fitted curve at half-maximal effect; % is scaled to controls: 0 for no effect and ±100 for the full control effect
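Cell-based growth assay: transgenic P. falciparum expressing firefly luciferase, cultured in red cells within RPMI 1640 containing 0.5% w/v Albumax, 24 mM bicarbonate and gentamycin. A drop in luciferase activity indicates inhibition.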
Cycloheximide cs: affects cycloheximide protein synthesis inhibition readout, counter-screen | AID 2314 | 12% of 300,000 active | max response, % | cell reporter, cycloheximide protein synthesis inhibition counterscreen; in the data active = max response mostly above about 13%, no sharp cut-off; inactive = mostly below about 14%; also: read at 38.3 µM for the half of the compounds with a filed dose; 0% is about no effect
Shiga inhibitor: inhibitors of Shiga toxin in Vero cells | inhibition, % at 38.7 µM | 9.2% of 290,000 active | AID 2315 | Vero cells, Shiga toxin protein synthesis inhibition reporter; in the data active = inhibition mostly above about 28%, no sharp cut-off; inactive = mostly below about 43%; also: 0% is about no effect
HCMV antiviral: blocks human cytomegalovirus replication. activity change, negative = inhibition, % at 57.5 µM. HFF cells, HCMV-luciferase reporter, 72 h; hits give low values. 4.5% of 410,000 active. AID 1259415; in the data active = activity change below about -60%; inconclusive = no clear call, values can overlap the other calls; inactive = above about -39%; also: % is scaled to controls: 0 for no effect and ±100 for the full control effect
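Steps: HFFs plated, 16 h 37C; compounds added; HCMV-luciferase added to MOI 1 PFU/cell; 72 h 37C; OneGlo reagent, 5 min room temperature; luminescence read, normalized to controls.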
Pf growth 96h: P. falciparum growth inhibition at 96 hours. 6.9% of 320,000 active. P. falciparum luciferase reporter growth, 96 h. Potency, µM (doses to about 28.7 µM), for the others: at the top dose activity change, negative = inhibition, most hits filed as inhibitors; also: potency is read from the fitted curve at half-maximal effect; % is scaled to controls: 0 for no effect and ±100 for the full control effect
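Luminescence readout: decreased luciferase signal marks inhibited growth of reporter-expressing P. falciparum in infected red cells (2% hematocrit, 0.05% parasitemia final), exposed to compound two generations (96 h, 37 C, 5% CO2).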
Active calls of the source: *; ? = inconclusive; nt = no result shown; + = active, no number. Unless noted, calls follow the shape of the dose curve; as a rule, active = well fitted inhibition curve with a large enough effect; inconclusive = small, poorly fitted or top-dose-only effect, or another doubt; inactive = no such curve, though single readings can be large or run the other way.

SMILES	Pf growth 48h	Cycloheximide cs	Shiga inhibitor	HCMV antiviral	Pf growth 96h
COc1ccc(OCC(=O)OCc2cc(=O)n3nc(-c4cccs4)sc3n2)cc1	nt	nt	nt	21	nt
CC(C)CC(=O)Nc1nc2ccc(S(C)(=O)=O)cc2s1	-11%	17*	67*	20	?
COc1ccc(OCc2cc(C(=O)N3CCCCCC3)no2)c(Cl)c1	33%	47*	68*	50	15%
CCOc1ccccc1NC(=O)CCSc1nc2n[nH]c(C)c2c(=N)n1-c1ccccc1Cl	12µM*	-4	-4	-18	115%
CCOc1ccc(NC(=O)CN2C(=O)COc3ccc(S(=O)(=O)NC4CCCC4)cc32)cc1	nt	nt	nt	8	nt
COC(=O)c1cc(-c2cccc(OC)c2)n[nH]1	80%	24*	49*	17	72%
Cc1ccc(C)c(S(=O)(=O)N(C)c2ccc(OC(=O)C3CCN(C(=O)Nc4ccccc4)CC3)cc2)c1	nt	nt	nt	-29	nt
O=C(NCCN1CCN(c2cccc(Cl)c2)CC1)Nc1ccccc1C(F)(F)F	nt	nt	nt	-5	nt
CC(NC(=O)Nc1ccc([N+](=O)[O-])cc1)C(c1cccs1)N1CCCC1 (stereo unspecified)	?	1	4	-22	9.3µM*
O=C(CNC(=O)c1ccccc1Cl)c1ccccc1	136%	50*	65*	9	?
COc1ccc(CCNC(=O)c2ccc3c(c2)OCCO3)cc1	112%	35*	84*	59	203%
O=C(Nc1ccc(NC(=O)c2ccccn2)cc1)C(=O)Nc1ccc2c(c1)OCCO2	46%	8	62	44	?
CCOc1ccc(N(CC(=O)NCCc2ccccc2)C(=O)CCC(=O)Nc2cc(C)ccn2)cc1	4.7µM*	-3	-9	-13	14%
Cc1cc(=O)[nH]c(SCC(=O)Nc2nc3c(s2)CCCC3)n1	12%	10	24	90	-21%
CN(C(=O)C1CCCCC1)C1(C)CCS(=O)(=O)C1 (stereo unspecified)	2%	nt	nt	-20	-1%
C=CCCC(=O)N1CCCC(Cc2cccc(Cl)c2)(C(=O)OCC)C1 (stereo unspecified)	-28%	9	-35	15	12µM*
CSC1=NC2(CCN(C(=O)NC3CCCCC3)CC2)N=C1c1ccc(C)cc1	nt	nt	nt	16	nt
CCOc1ccc(-c2cc(C(=O)NCCc3ccc(C)cc3)c3ccccc3n2)cc1	nt	nt	nt	33	nt
COc1ccc(Cl)cc1NC(=O)CN1CCc2ccccc2C1	?	1	-10	-75*	?
Cc1nn(C(C)C(=O)NC2CC2)c(=O)c2nn(-c3ccccc3)c(C)c12 (stereo unspecified)	7%	-6	-6	7	?
Cc1ccc(-n2ncc3c(N4CCN(C)CC4)ncnc32)cc1Cl	nt	nt	nt	-38	nt
Nc1nc(NCc2ccco2)nc(N2CCOCC2)c1[N+](=O)[O-]	-3%	1	14	2	9%
CC(C)(C)[C@@H]1C=C(C(=O)O)[C@H](c2ccc(Cl)cc2)N1S(=O)(=O)c1ccccc1	nt	nt	nt	4	nt
Cc1ccc(OCCNC(=O)c2cccc(S(=O)(=O)N3CCN(C)CC3)c2)cc1	?	nt	nt	-9	?
O=S(=O)(/N=C(/Nc1ccc(Cl)c(S(=O)(=O)N2CCOCC2)c1)c1ccc(F)cc1)c1ccccc1	?	-3	-16	-34	44%
SMILES	Pf growth 48h	Cycloheximide cs	Shiga inhibitor	HCMV antiviral	Pf growth 96h
Cc1ccc(-n2c(SCCC(C)C)nc3sc4c(c3c2=O)CC(C)(C)OC4)cc1	nt	nt	nt	3	nt
Cc1nn(C2CCS(=O)(=O)C2)c(C)c1CN(C)C(=O)c1ccccc1 (stereo unspecified)	-8%	nt	nt	-37	-20%
COc1cccc2cc(-c3nnc(-c4ccc(Cl)cc4)o3)c(=O)oc12	nt	nt	nt	-15	nt
Cc1ccccc1CC(=O)NCC1CCCCC1	-2%	5	19	-6	12µM*
N#CCSc1nnc2ccc3ccccc3n12	41%	13*	+	25	27%
O=C(CNCc1cccs1)Nc1ccc(N2CCCCCC2)cc1	-30%	27*	60*	-28	13%
COc1cc2c(cc1OC)CN(c1ccc(F)cc1[N+](=O)[O-])CC2	3%	30*	72*	7	15%
O=C(Nc1ccccc1N1CCOCC1)c1cccc(S(=O)(=O)N2CCOCC2)c1	?	nt	nt	-24	4.7µM*
COc1ccc(N=Nc2[nH]c3ccc(C)cc3c2O)cc1	27%	22*	35*	34	?
COc1ccc(OC)c(CN2CCN(S(=O)(=O)c3ccc(NC(C)=O)cc3)CC2)c1	-18%	-2	22	-18	21%
CC(C)NC(=O)Cn1c(=O)n(CC(=O)N2CCCCC2)c(=O)c2sccc21	10%	-2	6	-30	30%
CCC1(c2ccc(O)cc2)NC(=O)NC1=O (stereo unspecified)	nt	-7	-11	nt	nt
CCOC(=O)C1(Cc2cccc(Cl)c2)CCCN(C(=O)CCN2CCCC2=O)C1 (stereo unspecified)	0%	25*	31	31	-8%
CC(C)(C)NC(=O)[C@@H]1C[C@@H]2CCCC[C@@H]2CN1C[C@@H](O)[C@H](Cc1ccccc1)NC(=O)[C@H](CC(N)=O)NC(=O)c1ccc2ccccc2n1	?	-3	-8	36	15µM*
CN(C)c1ccc(C(CNC(=O)Cc2ccc(Cl)cc2)N2CCOCC2)cc1 (stereo unspecified)	nt	nt	nt	-29	nt
CCCCc1ccc(-c2nn[nH]n2)nc1	nt	nt	nt	71	nt
O=S(=O)(c1ccc2c(c1)OCCO2)N1CCC(O)(c2ccc(Cl)cc2)CC1	9%	-3	10	-36	9.3µM*
O=C1c2ccccc2S(=O)(=O)N1CC1CC(c2ccc(Cl)cc2)=NO1 (stereo unspecified)	70%	61*	66*	119	-13%
Cc1ccc(-c2nn(-c3ccccc3)cc2C(=O)N2CCN(c3ccccn3)CC2)cc1	?	33	42*	-6	?
COc1cc2ccccc2cc1C(=O)NC1CCC(C)CC1 (stereo unspecified)	nt	nt	nt	25	nt
CCOc1ccc(NC(=O)c2ccc3c(=O)n(-c4ccc(OC)cc4OC)c(=S)[nH]c3c2)cc1	?	8	-8	-82*	7%
COc1ccccc1N1CCN(C(=O)c2oc3ccccc3c2NC(=O)C(C)Oc2ccccc2)CC1 (stereo unspecified)	nt	nt	nt	18	nt
Cn1c(NC(=O)c2cccc(Cn3cc(Cl)cn3)c2)nc2ccccc21	-1%	69*	195*	29	nt
S=C(N/N=C/c1ccc2c(c1)OCO2)NC1CC2CCC1C2 (stereo unspecified)	2.1µM*	35*	63*	10	2.6µM*
COc1ccc(NC(=O)CC(NCc2ccccn2)C(=O)O)cc1 (stereo unspecified)	9%	2	7	20	-14%
CCCC[C@@H](C)/C=C(C)/C=C(\C)C(=O)NC1=C[C@@](O)(/C=C/C=C/C=C/C(=O)NC2=C(O)CCC2=O)[C@@H]2O[C@@H]2C1=O	nt	6	6	nt	nt
O=C(C1CCCN1C(=O)c1cccs1)N1CCN(Cc2ccc3c(c2)OCO3)CC1 (stereo unspecified)	-6%	-3	-1	11	-36%
O=C(c1cc(COc2ccc(F)cc2Cl)on1)N1CCc2ccccc2C1	6%	1	-6	?	17%

Bioassay records: PubChem BioAssay, National Center for Advancing Translational Sciences (NCATS)
